From PubChem BioAssay (NCATS) come the findings set out here.

Holding throughout (experiment): Cytotoxic Profiling of Annotated Libraries Using Quantitative High-Throughput Screening (AID 1296008); note: nearly all actives have a fitted effect of over 60% in size
Details in all cases: Five cell lines viability, CellTiter-Glo ATP luminescence, 48-72 h; max response: hits give low values

One assay has as its system HaCat. The method in brief:
(§1)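 Cytotoxicity was measured as CellTiter-Glo ATP luminescence, read after 10 min at room temperature. Compound treatment of the cells lasted 48 or 72 hr at 37 degrees Celsius in a qHTS format.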

The test system of another assay is KB-3-1. The procedure, abridged: as §1
The test system of a further assay is NIH3T3. The procedure, abridged:
as §1

Records with an inconclusive call do not appear. Unmarked numbers belong to inactive results. The source made the active and inactive calls. Calls come from the whole dose curve; as a rule, active = well fitted inhibition curve with a large enough effect; inconclusive = small, poorly fitted or top-dose-only effect; inactive = flat fitted curve, though single readings scatter.
% is set by controls: 0 for no effect and ±100 for the full control effect; potency is the fitted concentration of half-maximal effect.

With `C=C1C[C@]23C[C@H]1CC[C@H]2[C@]1(C)CCC[C@@](C)(C(=O)O)[C@H]1[C@@H]3C(=O)O`, the max response was -5.4% in the assay on HaCat, 0.882% in the assay with KB-3-1 and 2.88% with NIH3T3.

In the case of `COc1ccc(CCO[C@@H]2O[C@H](CO[C@@H]3OC[C@H](O)[C@H](O)[C@H]3O)[C@@H](O)[C@H](O)[C@H]2O)cc1`, the max response in the assay on HaCat is -19%; in the assay on KB-3-1 it was 4%; in the assay on NIH3T3, -5.95%.

Regarding `CC(C)C(N)C(=O)OCCOCn1cnc2c(=O)[nH]c(N)nc21` (centres undefined), the max response in the assay on HaCat was -13.5%; in the assay with KB-3-1 it was -4.91%; with NIH3T3 it was 1.39%.

In the case of `CC(=O)O[C@@H]1[C@@H](O)[C@H](C)O[C@@H](O[C@H]2[C@@H]3C=CO[C@@H](O[C@@H]4O[C@H](CO)[C@@H](O)[C@H](O)[C@H]4O)[C@@H]3[C@@]3(CO)O[C@@H]23)[C@@H]1OC(=O)/C=C/c1ccccc1`, the max response in the assay on HaCat is -6.78%; in the assay with KB-3-1, -1.35%; with NIH3T3, -1.99%.

For the molecule `Cc1cc(Nc2nc(NC(C)c3ncc(F)cn3)ncc2Cl)n[nH]1` (centres undefined), the max response was 0.354% with HaCat and -5.45% in the assay on NIH3T3. Also, the result in the assay with KB-3-1 was inactive.

As to `COCC1OC(OC(C)(C)C2CCC3(C)C=C(C4CCC5C4(C)CC(O)C4OC(C(C)(C)OC6OC(CO)C(O)C(O)C6NC(C)=O)CCC45C)CCC3O2)C(NC(C)=O)C(O)C1O` (centres undefined), the max response was -6.25% with HaCat, 1.62% in the assay with KB-3-1 and 1.73% with NIH3T3.

For `COc1cc2c(cc1O)[C@H](c1ccc(O[C@@H]3O[C@H](CO)[C@@H](O)[C@H](O)[C@H]3O)c(OC)c1)[C@@H](CO)[C@](O)(CO)C2`, the values for the max response with HaCat and with NIH3T3 were -2.06% and 2.92%, respectively. The result in the assay on KB-3-1 was inactive.

Regarding `CC(=O)OC[C@]12[C@H](OC(C)=O)C(=O)[C@@H]3[C@@H](OC(C)=O)[C@@]14O[C@@]3(C)COC(=O)c1cccnc1[C@@H](C)[C@H](C)C(=O)O[C@@H]([C@H](O)[C@@H]2OC(C)=O)[C@]4(C)O`, the max response is -0.606% in the assay on HaCat, -8.82% with KB-3-1 and -21% with NIH3T3.

As to `Cc1nc([C@](C)(O)CO)sc1-c1cnc(N)c(O[C@H](C)c2cc(F)ccc2-n2nccn2)c1`, the results for the Potency in the assay with HaCat, in the assay with KB-3-1 and in the assay on NIH3T3 were 14.6 µM (active), 18.4 µM (active) and 2.06 µM (active), respectively.

Regarding `C=C[C@@]12COC(=O)C(=C)C1[C@@H](O)[C@H](C(=C)C(=O)OC)[C@@H](OC(=O)C(=C)CO)C2` (some centres undefined), the results for the max response with HaCat and with NIH3T3 were -6.28% and -25.8%, respectively. Further, the molecule was classed as inactive with KB-3-1.

Regarding `C=CC(=O)Nc1cc(Nc2nccc(-c3c[nH]c4ccccc34)n2)c(OC)cc1N(C)CCN(C)C`, the Potency was 0.0366 µM (active) in the assay with HaCat, 8.2 µM (active) in the assay on KB-3-1 and 14.6 µM (active) in the assay with NIH3T3.

For `C=C[C@@](C)(O)CC/C=C(\C)C(=O)O[C@@H]1[C@@H]2O[C@]2(C)[C@H]2[C@H](O[C@@H]3O[C@H](CO)[C@@H](O)[C@H](O)[C@H]3O)OC=C[C@@]12O`, the max response was -5.52% in the assay with HaCat, -1.11% in the assay on KB-3-1 and 1.5% in the assay with NIH3T3.

As to `CCCNc1ccc2ncc(-c3ccc4[nH]ncc4c3)n2n1`, the Potency with HaCat was 0.411 µM (active); in the assay with KB-3-1, 1.3 µM (active); with NIH3T3, 3.26 µM (active).

Consider `CCCOc1ccc(-c2nc(OC)c3ccccc3n2)cc1`, for which the max response is -0.801% in the assay on HaCat and 1.75% in the assay with NIH3T3. Besides, the outcome in the assay with KB-3-1 was inactive.

As for `COc1ccc(C(O)C(C)OC2OC(CO)C(O)C(O)C2O)cc1` (centres undefined), the max response was 1.16% with HaCat and -2.23% in the assay on NIH3T3. In addition, the molecule was classed as inactive in the assay on KB-3-1.

As to `CN=C(N)NCCCCC/C=C(/C)CC(C)C1OC(=O)C(C)C(O)/C=C/C(C)C(O)CC(O)C(C)C(O)CCC(C)C(O)CC2(O)OC(CC(OC(=O)CC(=O)O)CC(O)CC(O)C(C)C(O)/C(C)=C/CCC1C)CC(O)C2O` (centres undefined), the max response was -0.878% in the assay on HaCat, 1.79% with KB-3-1 and 1.75% in the assay on NIH3T3.

For `O=C1N=C(N2CCOCC2)CN1c1ccc(Cl)cc1`, the max response with HaCat was -30.2%; in the assay with KB-3-1, 2.82%; with NIH3T3, -0.0852%.

For `C=C1CC[C@H]2[C@@](C)(CCC(O)[C@@]2(C)CO)[C@@H]1CCC1=CCOC1=O` (some centres undefined), the max response is -3.43% with HaCat, -26.3% in the assay with KB-3-1 and -1.37% in the assay with NIH3T3.

Regarding `C=C(C)C1CC[C@]2(C(=O)O)CC[C@]3(C(=O)O)[C@H](CCC4[C@@]5(C)CC[C@H](O)C(C)(C)C5CC[C@]43C)C12` (some centres undefined), the max response in the assay with HaCat was -4.71%; with KB-3-1, -4.13%; with NIH3T3, -12.2%.

Regarding `CC1COC(Nc2ccc3ncnc(Nc4ccc(OCc5nccs5)c(Cl)c4)c3c2)=N1` (centres undefined), the Potency with HaCat is 1.84 µM (active). The max response is -8.52% in the assay on KB-3-1 and 3.7% in the assay with NIH3T3.

For the molecule `C[C@H]1[C@H](O)O[C@@H]2O[C@@]3(C)CC[C@H]4[C@H](C)CC[C@@H]1[C@@]24OO3`, the Potency in the assay on HaCat is 6.51 µM (active); with KB-3-1, 16.4 µM (active); with NIH3T3 it was 13 µM (active).

On to `COc1cccc(Nc2ncnn3ccc(CN4CC[C@@H](N)[C@H](O)C4)c23)c1`, for which the Potency in the assay with HaCat is 0.0058 µM (active); in the assay on NIH3T3, 0.517 µM (active). The max response in the assay with KB-3-1 was -14.7%.

In the case of `COC1CC(OC2CCC3(C)C(=CCC4C3C(OC(C)=O)C(OC(=O)/C=C/c3ccccc3)C3(C)C(C(C)O)CCC43O)C2)OC(C)C1OC1CC(OC)C(OC2OC(C)C(OC3OC(CO)C(O)C(O)C3O)C(OC)C2O)C(C)O1` (centres undefined), the max response with HaCat was 0.93%; in the assay on KB-3-1 it was -1.59%; in the assay on NIH3T3, 0.895%.
